Experimental data published in PubChem BioAssay AID652142 (Molecular Libraries Program, Specialized Chemistry Center, …, 2013).
Among all 2,400 compounds or so, fewer than 10 were called active. The rule behind the calls is not given here. The list is a sample of the results.

Biological target: Rac GTPase-activating protein 1 (Homo sapiens) (UniProt Q9H0H5)
Assay: inhibition of MgcRacGAP-stimulated Rac1 GTP hydrolysis – biochemical, inorganic phosphate detection, orthogonal assay, confirmation (AID 652142)
Details: MgcRacGAP/Rac1F28L GTP hydrolysis, Biomol green phosphate; hits give high values

Chain of Rac GTPase-activating protein 1 (Homo sapiens) (Q9H0H5 whole entry, looked up): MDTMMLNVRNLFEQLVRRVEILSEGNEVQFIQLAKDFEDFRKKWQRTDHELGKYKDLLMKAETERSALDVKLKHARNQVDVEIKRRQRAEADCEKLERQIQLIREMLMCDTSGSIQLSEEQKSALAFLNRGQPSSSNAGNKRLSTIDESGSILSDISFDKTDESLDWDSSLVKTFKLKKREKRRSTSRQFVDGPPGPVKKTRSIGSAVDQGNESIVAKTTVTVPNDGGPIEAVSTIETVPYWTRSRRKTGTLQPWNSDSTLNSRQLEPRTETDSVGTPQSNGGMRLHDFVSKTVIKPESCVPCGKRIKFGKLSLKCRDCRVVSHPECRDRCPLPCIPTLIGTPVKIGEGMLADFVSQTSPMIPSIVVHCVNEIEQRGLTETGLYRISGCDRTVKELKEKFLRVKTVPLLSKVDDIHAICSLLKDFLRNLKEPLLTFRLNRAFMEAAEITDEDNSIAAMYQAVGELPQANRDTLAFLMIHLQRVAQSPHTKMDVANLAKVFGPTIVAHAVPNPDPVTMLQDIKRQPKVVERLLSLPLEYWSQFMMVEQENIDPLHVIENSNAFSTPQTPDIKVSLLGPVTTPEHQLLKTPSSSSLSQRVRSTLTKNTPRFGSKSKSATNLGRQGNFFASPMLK

inhibition, inactive:
Cc1nn2cc(-c3ccc(N)cc3)nc2s1 22.3%
Oc1ccc(/C=N/Nc2ccnc3cc(Cl)ccc23)cc1O 4.55%
Oc1ccc(/C=N\Nc2cc(N3CCOCC3)nc(N3CCOCC3)n2)c(O)c1 21.8%
Nc1ccc(N2CCCC2)c(S(=O)(=O)Nc2cccc(C(F)(F)F)c2)c1 29.9%
Cc1ccc(-c2cc(C(=O)N3CCN(c4ccc(O)cc4)CC3)c3ccccc3n2)cc1 23.8%
O=C(/C=C/Nc1ccc(Nc2ccccc2)cc1)c1cccs1 19.5%
C/C(=N\NC(=O)c1cccc(N/N=C(\C)c2cc(O)ccc2O)c1)c1cc(O)ccc1O 28.1%
Cc1ccc(CN2CCN(Cc3ccccc3C(F)(F)F)CC2)cc1 17.2%
CCOC(=O)C1=C(COC(=O)/C=C/c2ccc(O)c(OC)c2)NC(=O)NC1C (configuration not stated) 11.2%
COc1cc(/C=C/C(=O)OCC(=O)N2CC3(C)CC2CC(C)(C)C3)ccc1O (configuration not stated) 33.5%
COc1ccc(S(=O)(=O)/N=C2\C=C(Nc3ccc(O)cc3)C(=O)c3ccccc32)cc1 13.5%
CCn1c(=S)[nH]c2sc3c(c2c1=O)CCCC3 10.8%
CCc1ccc(O)c(N=Cc2cccc(C)c2O)c1 23.4%
N=C(N)c1ccc(N=Nc2c(O)ccc3c2[nH]c2ccccc23)cc1 62.4%
CCc1ccc(O)c(N=Cc2ccccc2O)c1 33.5%
CN(C)c1ccc(C=c2c3cc(O)ccc3n3c2cc(-c2ccccc2)[n+]3C)cc1 83.7%
Oc1ccc(/C=N/Nc2cc(N3CCOCC3)nc(N3CCOCC3)n2)cc1 25.9%
Oc1ccc(/C=N/Nc2ccc(C(F)(F)F)cn2)c(O)c1 19.4%
O=S(=O)(O)c1cc(O)c(N=Nc2ccc(O)cc2O)c2ccccc12 24.4%
Oc1ccc(-c2[nH]ncc2-c2ccc(Cl)cc2)c(O)c1 26.7%
CN(C)c1ccc2c(c1)C(=NO)c1ccccc1-2 19.4%
O=C(NCc1ccco1)c1sc(=S)n2c1[nH]c(=O)c1ccccc12 31.8%
CCN(CC)c1ccc(Nc2nc(Cl)ncc2Br)cc1 33.2%
CCOc1cc(/C=N/NC(=O)CN2CCCCC2)ccc1O 30.3%
CN(c1ccc(O)cc1)c1nc(-c2ccccc2)cs1 23.3%
COc1cc(/C=N/Nc2nc3ccccc3[nH]2)ccc1O 12.2%
CCN(c1ccccc1)S(=O)(=O)c1ccc(N2CCN(c3ccc(O)cc3)CC2)nc1 27.7%
CCOc1cc(/C=N/NC(=O)CCCC(=O)NC2CCCCC2)ccc1O 20.5%
Cc1cc(-c2ccccc2)nc(N/N=C/c2ccc(O)cc2O)n1 20.5%
Cc1c(C(=O)N/N=C/c2ccc(O)c(Br)c2)sc(N)c1C#N 31.3%
Nc1ccc2nc(C3CCCCC3)[nH]c2c1 28.4%
COc1cc(/C=N/NC(=S)NC2CC3CCC2C3)ccc1O (configuration not stated) -0.0456%
COc1cc2c(cc1NC(=O)C(Cl)Cl)-c1ccc(NC(=O)C(Cl)Cl)cc1C2 13.1%
CSc1nc(/C=C2\C=Nc3ccccc32)c(O)n1C 7.92%
Cn1c(-c2ccc(Cl)cc2)cnc1NCc1cc2c(cc1[N+](=O)[O-])OCO2 22.1%
C=CCn1c(SCC(=O)c2ccc(O)c(O)c2)nnc1-c1cccc(Cl)c1 29.9%
CN(Cc1ccccc1)Cc1c(O)ccc2ccccc12 23.9%
COc1cc(/C=N/NC(=O)CN(Cc2ccccc2)S(=O)(=O)c2ccc3c(c2)OCCO3)ccc1O -2.68%
COc1cccc(CNc2ccc3[nH]c(=O)[nH]c3c2)c1OCc1ccccc1Cl -0.282%
Cc1ccccc1C(OCC(O)CN1CCN(CCO)CC1)c1ccccc1 (configuration not stated) 29.2%
CCN1CCN(CCOc2ccc(Br)cc2C)CC1 23.2%
COc1cc(/C=N/NC(=O)NC23CC4CC(CC(C4)C2)C3)ccc1O 35.9%
O=c1c2ccccc2sn1-c1ccc(Cl)cc1 75%
CC[n+]1ccc(/C=C/c2ccc(N(C)C)cc2)c2ccccc21 31.5%
COc1cc(/C=N/NC(=O)c2nnn(-c3nonc3N)c2C(C)C)ccc1O 15.1%
CN1CCN(/N=C/c2nc(-c3ccccc3)n3ccccc23)CC1 30.1%
CC(=O)N1CCN(c2ccc(Nc3ncnc4c3oc3ccccc34)cc2)CC1 8.13%
CCOc1cc(/C=N/NC(=O)c2ccccc2-n2cccc2)ccc1O 30.4%
CN(C)c1ccc(N=C/C=C2\N(C)c3ccccc3C2(C)C)cc1 22.7%
COc1cc(/C=N/NC(=O)c2ccc(-n3cccc3)cc2)ccc1O 12.4%
COc1cc(/C=N/NC(=O)C2(O)c3ccccc3-c3ccccc32)ccc1O 25.6%
COc1ccc(Oc2cn[nH]c2-c2ccc(O)cc2O)cc1 17.2%
Cc1cc(-c2ccccc2)nc(N/N=C/c2ccc(N(C)C)cc2)n1 23.8%
COc1cc(-c2nc3ccc(C)cn3c2Nc2ccc3c(c2)OCCO3)ccc1O 21.3%
CCOC(=O)c1cc(NCc2cccs2)ccc1N1CCOCC1 30.4%
O=C(N/N=C/c1ccc(O)cc1)Nc1cccc2nsnc12 33.1%
CC(=O)Nc1ccc(Oc2nc(-c3ccccn3)nc3ccccc23)cc1 26%
CCCS(=O)(=O)N1CCN(CC2CC3C=CC2C3)CC1 (configuration not stated) 10.6%
O=c1c2ccccc2sn1-c1ccc(Cl)cc1Cl 79.5%
O=[N+]([O-])c1cccc(/C=N/n2c(-c3cccnc3)n[nH]c2=S)c1 32.9%
C=CCn1c(N/N=C/c2ccc(O)cc2)nc2ccccc2c1=O 18.4%
COc1cc(CCNC2=CC(=O)c3ncccc3C2=O)ccc1O 23.7%
